Laboratory results taken from PubChem BioAssay (NCATS).
Results filed as inconclusive are left out. Calls follow the shape of the dose curve; as a rule, active = well fitted curve in either direction with a large enough effect (not every such curve was filed as active); inconclusive = small, poorly fitted or top-dose-only effect, or another doubt; inactive = flat fitted curve, though single readings scatter.

Test: AP1 Signaling Pathway (AID 357)
Conditions: ME-180 (cervical carcinoma) AP-1-bla reporter, EGF-induced, beta-lactamase ratio, 5 h; at 17.2 µM (top of the series) unless noted
How it was run: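 In this screen, ME-180 cells in Opti-MEM with 0.5% dialyzed FBS received EC50 EGF and compound titrations for 5 h. AP-1 reporter beta-lactamase was detected via CCF4 ratio, giving AC50 for positive and negative modulators.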
% is scaled to controls: 0 for no effect and ±100 for the full control effect.

Activity change, negative = inhibition, inactive:
CC(C)OC(=O)[C@H]1[C@H](c2ccc(Cl)cc2)[C@@](C#N)(C(N)=O)[C@@H]2C=CC(C(N)=O)=CN21 -13.7%
Cc1ccc(-c2nn(CCC(=O)NCC3CCCO3)c(=O)c3ccccc23)cc1 (stereo not drawn) -6.92%
C=CCOc1nc2c(c(=O)n(Cc3ccc(Cl)cc3)c(=O)n2C)n1C -10.1%
COc1cc(C(=O)NCC(=O)n2nc(C)cc2C)cc(OC)c1OC 0.479%
CCC1(C)Cc2c(sc3nc4n(c(=O)c23)CCS4)CO1 (stereo not drawn) -20.5%
CCOc1ccc(-n2c(SCc3ccc(C#N)cc3)nnc2-c2cccnc2)cc1 -13.8%
COc1ccc(OC)c(C2NC(=O)c3sc(=S)n(-c4ccccc4)c3N2)c1 (stereo not drawn) -13.3%
CC1CCc2cc(F)cc3c(O)c(C(=O)NCC4CCCO4)c(=O)n1c23 (stereo not drawn) -6.28%
COC(=O)c1nn2c(C(F)(F)F)cc(-c3ccc(Br)o3)nc2c1Br 0.345%
CCOc1ccc(N=C2C(=O)N(CN3CCOCC3)c3ccccc32)cc1 2.27%
O=C(Nc1nc(=O)c2ccccc2s1)c1ccccc1 -10.8%
Cc1cc(N2CCN(C3CCCC3)CC2)n2c(nc3ccccc32)c1C#N 17.3%
COc1ccc(C2/C(=C(/O)c3cnn(-c4ccccc4)c3C)C(=O)C(=O)N2CCN(C)C)cc1OC (stereo not drawn) -0.291%
CC(C)C1C(C#N)=C(N)Oc2n[nH]c(C(C)(C)C)c21 (stereo not drawn) -20.9%
COc1ccccc1NC(=O)c1c(C)cc(=O)oc1C 13%
CCC(=O)OC1=C2C(=Nc3c(c(=O)n(C)c(=O)n3C)C2c2ccccc2)c2ccccc21 (stereo not drawn) 8.9%
CSc1nnc(N(CCC#N)CCC#N)s1 2.14%
CCOC(=O)C1CSc2[nH]c(=O)sc2C1c1ccccc1 (stereo not drawn) 0.248%
CNS(=O)(=O)c1cccc2nsnc12 6.07%
C1CNCCNCCNCCN1 -9.33%
Cn1c(=O)c2c(nc(N3CCC(C(N)=O)CC3)n2CCSc2nc3ccccc3s2)n(C)c1=O -0.203%
Cn1c(OCc2cccnc2)nc2c1c(=O)n(Cc1ccc(Cl)cc1)c(=O)n2C -16.3%
Cc1nc2ccccc2cc1O 13.6%
